# In article PMC8222333, “AsCas12a ultra nuclease facilitates the rapid generation of therapeutic cell medicines”:
# B1: GGCC (dsDNA)
# DNA 1: GCTATCTAGTGCTCAGTACGCACTGGGCCAGGAAACTTCTGGCAGGACCAGGTCATGAGATCGGAAGAGCACACGTCTGAACTCCAGTCA
# DNA 2: TGACTGGAGTTCAGACGTGTGCTCTTCCGATCTCATGACCTGGTCCTGCCAGAAGTTTCCTGGCCCAGTGCGTACTGAGCACTAGATAGC
# RNA: AAUUUCUACUCUUGUAGAUAGGAAACUUCUGGCAGGACC
# B2: GGGT (dsDNA)
# DNA 1: GCTATCTAGTGCTCAGTACGCACTGGGGTAGGAAACTTCTGGCAGGACCAGGTCATGAGATCGGAAGAGCACACGTCTGAACTCCAGTCA
# DNA 2: TGACTGGAGTTCAGACGTGTGCTCTTCCGATCTCATGACCTGGTCCTGCCAGAAGTTTCCTACCCCAGTGCGTACTGAGCACTAGATAGC
# RNA: AAUUUCUACUCUUGUAGAUAGGAAACUUCUGGCAGGACC
# B3: GTCG (dsDNA)
# DNA 1: GCTATCTAGTGCTCAGTACGCACTGGTCGAGGAAACTTCTGGCAGGACCAGGTCATGAGATCGGAAGAGCACACGTCTGAACTCCAGTCA
# DNA 2: TGACTGGAGTTCAGACGTGTGCTCTTCCGATCTCATGACCTGGTCCTGCCAGAAGTTTCCTCGACCAGTGCGTACTGAGCACTAGATAGC
# RNA: AAUUUCUACUCUUGUAGAUAGGAAACUUCUGGCAGGACC
# B4: GTCC (dsDNA)
# DNA 1: GCTATCTAGTGCTCAGTACGCACTGGTCCAGGAAACTTCTGGCAGGACCAGGTCATGAGATCGGAAGAGCACACGTCTGAACTCCAGTCA
# DNA 2: TGACTGGAGTTCAGACGTGTGCTCTTCCGATCTCATGACCTGGTCCTGCCAGAAGTTTCCTGGACCAGTGCGTACTGAGCACTAGATAGC
# RNA: AAUUUCUACUCUUGUAGAUAGGAAACUUCUGGCAGGACC
# B5: GGCT (dsDNA)
# DNA 1: GCTATCTAGTGCTCAGTACGCACTGGGCTAGGAAACTTCTGGCAGGACCAGGTCATGAGATCGGAAGAGCACACGTCTGAACTCCAGTCA
# DNA 2: TGACTGGAGTTCAGACGTGTGCTCTTCCGATCTCATGACCTGGTCCTGCCAGAAGTTTCCTAGCCCAGTGCGTACTGAGCACTAGATAGC
# RNA: AAUUUCUACUCUUGUAGAUAGGAAACUUCUGGCAGGACC
# B6: GGGC (dsDNA)
# DNA 1: GCTATCTAGTGCTCAGTACGCACTGGGGCAGGAAACTTCTGGCAGGACCAGGTCATGAGATCGGAAGAGCACACGTCTGAACTCCAGTCA
# DNA 2: TGACTGGAGTTCAGACGTGTGCTCTTCCGATCTCATGACCTGGTCCTGCCAGAAGTTTCCTGCCCCAGTGCGTACTGAGCACTAGATAGC
# RNA: AAUUUCUACUCUUGUAGAUAGGAAACUUCUGGCAGGACC
# B7: GTGG (dsDNA)
# DNA 1: GCTATCTAGTGCTCAGTACGCACTGGTGGAGGAAACTTCTGGCAGGACCAGGTCATGAGATCGGAAGAGCACACGTCTGAACTCCAGTCA
# DNA 2: TGACTGGAGTTCAGACGTGTGCTCTTCCGATCTCATGACCTGGTCCTGCCAGAAGTTTCCTCCACCAGTGCGTACTGAGCACTAGATAGC
# RNA: AAUUUCUACUCUUGUAGAUAGGAAACUUCUGGCAGGACC
# B8: GGTG (dsDNA)
# DNA 1: GCTATCTAGTGCTCAGTACGCACTGGGTGAGGAAACTTCTGGCAGGACCAGGTCATGAGATCGGAAGAGCACACGTCTGAACTCCAGTCA
# DNA 2: TGACTGGAGTTCAGACGTGTGCTCTTCCGATCTCATGACCTGGTCCTGCCAGAAGTTTCCTCACCCAGTGCGTACTGAGCACTAGATAGC
# RNA: AAUUUCUACUCUUGUAGAUAGGAAACUUCUGGCAGGACC
# B9: GTAG (dsDNA)
# DNA 1: GCTATCTAGTGCTCAGTACGCACTGGTAGAGGAAACTTCTGGCAGGACCAGGTCATGAGATCGGAAGAGCACACGTCTGAACTCCAGTCA
# DNA 2: TGACTGGAGTTCAGACGTGTGCTCTTCCGATCTCATGACCTGGTCCTGCCAGAAGTTTCCTCTACCAGTGCGTACTGAGCACTAGATAGC
# RNA: AAUUUCUACUCUUGUAGAUAGGAAACUUCUGGCAGGACC
# Target: dAsCas12a S542R (Acidaminococcus sp., UniProt U2UMQ6 1-1307, S542R;D908A;E993A;D1235A)
# Assay: Spec-seq (native PAGE EMSA with sequencing of bound and unbound); 25 mM Tris-HCl pH 7.4, 150 mM KCl, 5 mM MgCl2, 10% glycerol, 1 mM DTT, 40 ng/uL salmon sperm DNA; 400 nM Cas12a, 480 nM crRNA, 50 nM library, 37 C 1 h; native PAGE at room temperature; high values mean tight binding
# Settings: protein: recombinant
# 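Also: relative affinity from the bound to unbound sequence frequency ratio in Spec-seq.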
row,Binder,binding signal
1,B1,-8.47 lnKA
2,B2,-8.85 lnKA
3,B3,-6.96 lnKA
4,B4,-5.08 lnKA
5,B5,-8.78 lnKA
6,B6,-8.77 lnKA
7,B7,-8.13 lnKA
8,B8,-8.15 lnKA
9,B9,-8.28 lnKA

# Target: d-enCas12a (Acidaminococcus sp., UniProt U2UMQ6 1-1307, E174R;S542R;K548R;D908A;E993A;D1235A)
# Assay: as above
# Settings: protein: recombinant
row,Binder,binding signal
1,B1,-3.7 lnKA
2,B2,-5.77 lnKA
3,B3,-4.39 lnKA
4,B4,-1.42 lnKA
5,B5,-5.68 lnKA
6,B6,-5.93 lnKA
7,B7,-5.91 lnKA
8,B8,-4.86 lnKA
9,B9,-5.83 lnKA

# Target: d-enCas12a-Ultra (Acidaminococcus sp., UniProt U2UMQ6 1-1307, E174R;S542R;K548R;M537R;F870L;D908A;E993A;D1235A)
# Assay: as above
# Settings: protein: recombinant
row,Binder,binding signal
1,B1,-0.996 lnKA
2,B2,-3.46 lnKA
3,B3,-1.21 lnKA
4,B4,-0.355 lnKA
5,B5,-2.87 lnKA
6,B6,-3.41 lnKA
7,B7,-3.47 lnKA
8,B8,-1.95 lnKA
9,B9,-3.32 lnKA
